# Compound activity as filed in PubChem.
# Only some compounds are listed: those with a hit (about 19% of all), similar ones and a draw of the others.
# HT1080NT lethal = kills 2HG-producing HT-1080-NT fibrosarcoma cells | HT-1080-NT fibrosarcoma viability, CellTiter-Glo ATP luminescence, 48 h | Potency, µM (highest dose often 46.1 µM), hits mostly cytotoxic | 360,000 tested, 1.6% active | AID 686970;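 further: NT is the 2HG producing partner of a matched IDH1 knockdown line; nearly all actives have a fitted effect of over 55% in size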
#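 750 cells/well, RPMI + 5% FBS; 2 h settle, compound pin-transfer, 48 h at 37 degrees C. CellTiter-Glo 10 min RT, luminescence. Normalized to DMSO and media-only wells.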
# HT1080 IDH1KD tx = HT-1080 IDH1 knockdown cell toxicity (counter line); 360,000 tested, 2% active; AID 686971; Potency, µM (highest dose often 46.1 µM), most hits filed as cytotoxic; HT-1080 IDH1 knockdown viability, ATP luminescence, 48 h
#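 % activity derives from luminescence (CellTiter-Glo), normalised to DMSO and no-cell wells. HT-1080-IDH1KD cells, 750/well, had 48 h compound exposure at 37 °C.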
# DT40 TDP1 no CPT = qHTS for Inhibitors of human tyrosyl-DNA phosphodiesterase 1 (TDP1): qHTS in cells in absence of CPT | 420,000 tested, 15% active | Potency, µM (top dose mostly 46.2 µM), usual class: inhibitors | DT40 Tdp1-/- hTDP1 cells, no CPT, ATP luminescence, 48 h; further: nearly all actives have a fitted effect of over 55% in size
#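 Growth of hTDP1-complemented DT40 Tdp1-knockout cells is measured by ATP luminescence after at least 48 hr compound exposure at 37 °C, with DMSO substituting for the 20 nM CPT used in the parallel screen.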
# TDP1 cell CPT = growth inhibition of DT40 Tdp1-/-;hTDP1 cells with camptothecin (screen for TDP1 inhibitors) | 420,000 tested, 12% active | chicken DT40 Tdp1-/-;hTDP1 cells + 20 nM CPT, ATP luminescence, 48 h | Potency, µM (doses to about 46.2 µM), most hits filed as inhibitors; further: nearly all actives have a fitted effect of over 55% in size
#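 Chicken DT40 Tdp1-/- cells stably complemented with human TDP1 were seeded at 400 cells/well in medium containing 20 nM camptothecin, exposed to pin-transferred compounds, and grown at 37 °C for at least 48 hr. Viability was read as ATP luminescence.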
# IL1B secr inh = blocks inflammasome-driven IL-1 beta release | activity change, % at 57.5 µM | THP-1 LPS/ATP IL-1B secretion, AlphaLISA, 16 h; active compounds read low | 360,000 tested, 4.7% active; in the data active means activity change below about -50%; inconclusive means mostly about -30% to -49%
#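 Secreted IL-1B measured by AlphaLISA bead assay after 16 h compound exposure of THP-1 cells; compounds (final up to 57.5 uM) added 1 h before LPS (250 ng/mL) and ATP (1.25 mM) stimulation; lower signal means less secretion.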
# Hits are given with their value; - = inactive; ? = inconclusive; . = no result shown; ! = not confirmed by another sample; [ ] = dose if it differs, or a comment. Unless noted, the call rests on the fitted dose curve; in most records, active means well fitted curve in the direction sought with a large enough effect; inconclusive means small, poorly fitted or top-dose-only effect, or another doubt; inactive means no such curve, though single readings can be large; an effect the other way counts as inactive or inconclusive.
SMILES,HT1080NT lethal,HT1080 IDH1KD tx,DT40 TDP1 no CPT,TDP1 cell CPT,IL1B secr inh
CCC(C(=O)N1CCN(c2cc(Cl)ccc2C)CC1)n1nc(C)n2c(cc3occc32)c1=O (configuration not stated),.,.,14.6µM,?,.
O=C(c1cc(Cl)nc2ccccc12)N1CCN(S(=O)(=O)c2cccc(C(F)(F)F)c2)CC1,-,-,-,-,-
COc1cc(N=c2ssnc2Cl)c(OC)cc1Cl,?,-,2.6µM,2.6µM,-88
CCOc1cc(/C=C2/SC(=S)NC2=O)ccc1OC(=O)c1ccco1,12µM,?,12µM,23µM,-51
CC(C)NC(=O)CSc1nnc(-c2ccc3ncccc3c2)n1C,-,-,-,-,-
CCOC(=O)CN1C(=O)CSc2ccccc21,-,-,-,-,-
O=C(NCc1cccnc1)c1nc(-c2ccc(C(F)(F)F)cc2)no1,-,-,13µM,15µM,-
Cc1ccc(-c2nnc(SCC(=O)N3CCCC3)o2)cc1C,-,-,-,-,-
Cc1cccc(C2c3[nH]c4ccccc4c3CCN2C(=O)c2nn(C)c(=O)c3ccccc23)n1 (configuration not stated),-,?,?,?,-59
Cc1cc(NC(=O)c2cncc(Br)c2)ccc1NC(=O)c1cc2ccccc2o1,-,-,8.2µM,13µM,?
Cc1ccnc(NC(c2ccccc2)c2ccc3cccnc3c2O)c1 (configuration not stated),?,?,21µM,?,-
COc1cccc2c3c(c(C)nc12)CC(CO)O3 (configuration not stated),.,.,-[9.04 µM],?,.
Cc1cc(OC(=O)c2ccco2)c(Sc2ccccc2[N+](=O)[O-])c(=O)o1,-,-,18µM,?,-
O=C(Cc1cccc(NC(=O)C2CCCN(C(=O)CCc3ccccc3)C2)c1)Nc1ccc(C(=O)N2CCCCC2)cc1 (configuration not stated),-,-,23µM,29µM,-108
CCN(CC)CCn1c2c(c(SCC(=O)Nc3cccc4ccccc34)nc1=O)CCC2,-,-,?,-,-89.6
Cc1ccc(NC(=O)CNC(=O)CC23CC4CC(CC(C4)C2)C3)c(O)c1,-,-,-,-,-52
CC(C)CN1C(=O)C(=Nc2cccnc2)c2ccccc21,?,-,4.6µM,3.7µM,-
CC(C)(C)C(=O)NC(Nc1cccc2cccnc12)C(Cl)(Cl)Cl (configuration not stated),-,-,16.4µM,?,-
CCS(=O)(=O)N1CCN(Cc2nc3ccccc3c(=O)[nH]2)CC1,-,-,-,?,-
Cc1nc2c(C(=O)N3CCCCC3)cnn2c(C)c1Cc1ccccc1F,-,-,16µM,?,-
CCOc1ccc(-c2cc(C(=O)NCc3ccccc3)c3c(-c4ccc(CC)cc4)[nH]nc3n2)cc1,.,.,?,21µM,.
CCN1C(=O)[C@H]2[C@@H](c3ccc(-c4ccc(OC)cc4)cc3)N[C@@](C)(C(=O)OC)[C@H]2C1=O,-,-,?,?,-
COc1ccc(S(=O)(=O)CC(=O)c2cc3cc(Br)ccc3oc2=O)cc1,-,-,11.6µM,?,-
COc1cccc(/C=C/c2nc(C#N)c(N3CCC(C(N)=O)CC3)o2)c1,.,.,-,-,.
CCCc1cc(CN(C)C(=O)c2ccc(OC3CCN(C(C)=O)CC3)c(OC)c2)[nH]n1,-,-,-,-,-
SMILES,HT1080NT lethal,HT1080 IDH1KD tx,DT40 TDP1 no CPT,TDP1 cell CPT,IL1B secr inh
Cc1cc(C)cc(OCC(=O)NNC(=S)NC(=O)C2CC2)c1,-,?,13µM,18µM,-
O=C(CN1C(=O)CCS(=O)(=O)c2ccccc21)Nc1cccc(Cl)c1,-,-,?,-,-
O=C(Nc1cc(Cl)cc(Cl)c1)c1ccc(F)c(S(=O)(=O)N2CCc3ccccc32)c1,.,.,9.2µM,5.8µM,.
CN(C1CCCCC1)S(=O)(=O)CCNC(=O)c1ccccc1,-,-,-,-,-
CC(Oc1ccccc1)C(=O)N(CCC1=CCCCC1)c1c(N)n(Cc2ccccc2)c(=O)[nH]c1=O (configuration not stated),23µM,?,?,?,-
O=C(c1ccc(S(=O)(=O)N2CCOCC2)cc1)N1CCN(S(=O)(=O)c2ccc(Cl)s2)CC1,-,-,16µM,?,-
O=C(O)c1ccc(NS(=O)(=O)c2ccc3c(c2)C(=O)c2ccccc2C3=O)cc1,-,-,-,-,-
CCOCCCn1c(=N)c(S(=O)(=O)c2ccccc2)cc2c(=O)n3cc(C)ccc3nc21,-,-,16.4µM,?,-
Cc1cccc(CNc2cc(-c3ccc(C(=O)N(C)C)cc3)ncn2)c1,.,.,-,-,.
C#CCN1C(=O)C(O)(c2c(C)[nH]c3ccccc23)c2ccccc21 (configuration not stated),-,-,3.3µM,4.6µM,-
COc1cccc(NC(=O)CCC2CCN(C(=O)c3cccc(NC(C)=O)c3)CC2)c1,-,-,-,-,-
CC(C)(C)NC(=O)c1cccc(NC(=O)CSc2ccccc2)c1,-,-,-,-,-
CCc1ccc(CNC(=O)C2CCN(c3nc4ccccc4nc3C(F)(F)F)CC2)cc1,.,.,?,-,.
CN(C)c1ccnc(Oc2ccc(Cl)cc2)c1C#N,?,?,?,-,-
Cc1ccc(C)c(N=Cc2cc3c(cc2[N+](=O)[O-])OCO3)c1,-,-,?,?,-
Cc1ccccc1OCCC(=O)Nc1ccc(S(=O)(=O)N(C)C2CCN(C)CC2)cc1,-,-,?,?,-61
Cc1cc(C)nc(-n2nc(C)c(C3(O)C(=O)Nc4ccccc43)c2N)n1 (configuration not stated),-,-[9.24 µM],?,-,-
COc1ccccc1N(CC(=O)NCCSCc1ccc(Cl)cc1)S(C)(=O)=O,-,-,23µM!,21µM,-
CCOc1ccc(NC(=S)N(CCN2CCOCC2)Cc2cc3cc4c(cc3[nH]c2=O)OCCO4)cc1,-,-,-,?,-53
Cc1cc(C)c(COCc2cc(/C=N/O)c(C)cc2C)cc1/C=N/O,?,?,?,?,-83
O=C(CCN1C(=O)S/C(=C\c2ccc(F)cc2)C1=O)Nc1ccc(O)cc1C(=O)O,-,-,-,-,-
COc1ccccc1N1CCN(CC(O)COCc2cccs2)CC1 (configuration not stated),-,-,-,-,-
CCN(C(=O)COC(=O)/C(=C/c1ccccc1)n1nnnc1C)C1CCCCC1,?,-,23µM,?,-97
NS(=O)(=O)c1ccc(NC(=S)NCc2ccco2)cc1,-,-,-,-,-
CCN(Cc1ccccc1)c1ccc(/C=N/NC(=O)c2cccc(S(=O)(=O)N3CCOCC3)c2)cc1,?,21µM,13µM,?,-
